Test results: PubChem BioAssay AID1159580 (chemical genetic matrix, 2015)
Out of some 5,500 compounds screened, about 2,000 (36%) were called active. Another 18% or so got no clear call; they are omitted. No stated cut-off is given here; in the data, active means normalized growth mostly below about 0.91 (no sharp cut-off); inconclusive means no clear call, values can overlap the other calls; inactive means mostly above about 0.92. Some of the results follow.

Assay: chemical genetic growth profiling, strain panel (AID 1159580);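 further: tested at 20 µM; growth read once vehicle control cultures reached saturation at 30 °C; 1 = growth at the plate median or of vehicle wells; lower values mean less growth of the strain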
Settings: growth OD

Measured: normalized growth

Cn1c(=O)[nH]c(=O)c2[nH]cnc21
inactive: S. cerevisiae deletion strains, locus YJR075W, strain HOC1, hits give low values 0.995 | S. cerevisiae deletion strains, locus YKL009W, strain mrt4, hits give low values 0.998 | S. cerevisiae deletion strains, locus YKL068W, hits give low values 0.97 | S. cerevisiae deletion strains, locus YKL085W, strain MDH1 (second series), hits give low values 0.976 | S. cerevisiae deletion strains, locus YKL085W, strain MDH1, hits give low values 0.976 | S. cerevisiae deletion strains, locus YKL160W, strain elf1, hits give low values 1 | S. cerevisiae deletion strains, locus YKL190W, strain CNB1, hits give low values 0.995 | S. cerevisiae deletion strains, locus YKR001C, strain vps1, hits give low values 0.987 | S. cerevisiae deletion strains, locus YKR026C, strain gcn3, hits give low values 0.984 | S. cerevisiae deletion strains, locus YKR091W, strain srl3, hits give low values 0.992 | S. cerevisiae deletion strains, locus YLL001W, strain dnm1, hits give low values 1.01 | S. cerevisiae deletion strains, locus YLL026W, hits give low values 1 | S. cerevisiae deletion strains, locus YLL041C, strain sdh2, hits give low values 1 | S. cerevisiae deletion strains, locus YLR027C, strain aat2, hits give low values 0.974 | S. cerevisiae deletion strains, locus YLR039C, strain RIC1, hits give low values 0.974 | S. cerevisiae deletion strains, locus YLR058C, strain SHM2, hits give low values 0.988 | S. cerevisiae deletion strains, locus YLR102C, strain apc9, hits give low values 0.972 | S. cerevisiae deletion strains, locus YLR113W, strain HOG1, hits give low values 0.998 | S. cerevisiae deletion strains, locus YLR221C, strain rsa3, hits give low values 1.01 | S. cerevisiae deletion strains, locus YLR258W, strain gsy2, hits give low values 0.999 | S. cerevisiae deletion strains, locus YLR262C, strain YPT6 (second series), hits give low values 0.976 | S. cerevisiae deletion strains, locus YLR262C, strain YPT6, hits give low values 1.01 | S. cerevisiae deletion strains, locus YLR268W, strain sec22, hits give low values 0.956 | S. cerevisiae deletion strains, locus YLR320W, strain mms22, hits give low values 0.987 | S. cerevisiae deletion strains, locus YLR330W, strain CHS5, hits give low values 0.991 | S. cerevisiae deletion strains, locus YLR342W, strain FKS1 (second series), hits give low values 1.01 | S. cerevisiae deletion strains, locus YLR342W, strain FKS1, hits give low values 1.01 | S. cerevisiae deletion strains, locus YLR357W, strain rsc2, hits give low values 0.971 | S. cerevisiae deletion strains, locus YLR370C, strain arc18, hits give low values 0.989 | S. cerevisiae deletion strains, locus YLR371W, strain rom2, hits give low values 0.96 | S. cerevisiae deletion strains, locus YLR384C, strain iki3, hits give low values 0.983 | S. cerevisiae deletion strains, locus YLR418C, strain cdc73, hits give low values 0.983 | S. cerevisiae deletion strains, locus YML016C, strain PPZ1, hits give low values 0.986 | S. cerevisiae deletion strains, locus YML032C, strain rad52, hits give low values 0.974 | S. cerevisiae deletion strains, locus YML120C, strain ndi1, hits give low values 0.999 | S. cerevisiae deletion strains, locus YML124C, strain tub3, hits give low values 0.972 | S. cerevisiae deletion strains, locus YMR058W, strain fet3, hits give low values 1.01 | S. cerevisiae deletion strains, locus YMR078C, strain ctf18, hits give low values 0.954 | S. cerevisiae deletion strains, locus YMR125W, strain sto1, hits give low values 1.01 | S. cerevisiae deletion strains, locus YMR129W, hits give low values 0.99 | S. cerevisiae deletion strains, locus YMR205C, strain PFK2, hits give low values 0.998 | S. cerevisiae deletion strains, locus YMR223W, strain ubp8, hits give low values 0.987 | S. cerevisiae deletion strains, locus YMR231W, strain pep5, hits give low values 0.992 | S. cerevisiae deletion strains, locus YMR263W, strain SAP30, hits give low values 0.953 | S. cerevisiae deletion strains, locus YMR307W, strain GAS1, hits give low values 0.948 | S. cerevisiae deletion strains, locus YNL067W, strain RPL9B, hits give low values 0.996 | S. cerevisiae deletion strains, locus YNL071W, strain lat1, hits give low values 0.98 | S. cerevisiae deletion strains, locus YNL128W, strain TEP1, hits give low values 0.987 | S. cerevisiae deletion strains, locus YNL153C, strain GIM3, hits give low values 0.993 | S. cerevisiae deletion strains, locus YNL183C, strain NPR1, hits give low values 0.925 | S. cerevisiae deletion strains, locus YNL209W, strain ssb2, hits give low values 0.983 | S. cerevisiae deletion strains, locus YNL233W, strain BNI4, hits give low values 0.981 | S. cerevisiae deletion strains, locus YNL248C, strain rpa49, hits give low values 0.985 | S. cerevisiae deletion strains, locus YNL250W, strain rad50, hits give low values 0.956 | S. cerevisiae deletion strains, locus YNL271C, strain bni1, hits give low values 0.963 | S. cerevisiae deletion strains, locus YNL298W, strain CLA4, hits give low values 0.972 | S. cerevisiae deletion strains, locus YNL307C, strain MCK1, hits give low values 0.975 | S. cerevisiae deletion strains, locus YNL322C, strain KRE1 (second series), hits give low values 0.968 | S. cerevisiae deletion strains, locus YNL322C, strain KRE1, hits give low values 0.997 | S. cerevisiae deletion strains, locus YNR049C, strain mso1, hits give low values 1 | S. cerevisiae deletion strains, locus YNR052C, strain pop2, hits give low values 0.97 | S. cerevisiae deletion strains, locus YOL006C, strain TOP1, hits give low values 0.965 | S. cerevisiae deletion strains, locus YOL012C, strain htz1 1.01 | S. cerevisiae deletion strains, locus YOL147C, strain pex11, hits give low values 0.981 | S. cerevisiae deletion strains, locus YOR001W, strain rrp6, hits give low values 1.01 | S. cerevisiae deletion strains, locus YOR061W, strain CKA2, hits give low values 0.986 | S. cerevisiae deletion strains, locus YOR069W, strain VPS5, hits give low values 0.981 | S. cerevisiae deletion strains, locus YOR070C, strain gyp1, hits give low values 0.998 | S. cerevisiae deletion strains, locus YOR080W, strain dia2, hits give low values 0.986 | S. cerevisiae deletion strains, locus YOR083W, strain WHI5, hits give low values 0.933 | S. cerevisiae deletion strains, locus YOR106W, strain vam3, hits give low values 0.977 | S. cerevisiae deletion strains, locus YOR136W, strain idh2, hits give low values 0.967 | S. cerevisiae deletion strains, locus YOR144C, strain elg1, hits give low values 0.958 | S. cerevisiae deletion strains, locus YOR184W, strain ser1, hits give low values 0.966 | S. cerevisiae deletion strains, locus YOR231W, strain MKK1, hits give low values 0.978 | S. cerevisiae deletion strains, locus YOR265W, strain rbl2, hits give low values 0.988 | S. cerevisiae deletion strains, locus YOR270C, strain vph1, hits give low values 0.981 | S. cerevisiae deletion strains, locus YOR290C, strain snf2, hits give low values 0.987 | S. cerevisiae deletion strains, locus YOR316C, strain cot1, hits give low values 0.972 | S. cerevisiae deletion strains, locus YPL051W, strain arl3, hits give low values 0.988 | S. cerevisiae deletion strains, locus YPL055C, strain LGE1, hits give low values 1 | S. cerevisiae deletion strains, locus YPL078C, strain atp4, hits give low values 0.988 | S. cerevisiae deletion strains, locus YPL106C, strain sse1, hits give low values 0.958 | S. cerevisiae deletion strains, locus YPL240C, strain hsp82, hits give low values 1.02 | S. cerevisiae deletion strains, locus YPL241C, strain CIN2, hits give low values 0.993 | S. cerevisiae deletion strains, locus YPL256C, strain CLN2, hits give low values 0.972 | S. cerevisiae deletion strains, locus YPR119W, strain clb2, hits give low values 0.974 | S. cerevisiae deletion strains, locus YPR141C, strain kar3, hits give low values 0.952 | S. cerevisiae deletion strains, locus YPR163C, strain tif3, hits give low values 0.965 | S. cerevisiae deletion strains, locus YPR167C, strain met16, hits give low values 0.965 | S. cerevisiae deletion strains, strain wtn01, hits give low values 0.982 | S. cerevisiae strains, strain wild type, hits give low values 0.993
